PINK1 expr mod – PINK1 expression modulation; PINK1 immunofluorescence, high-content cytometry, 24 h; Potency, µM (titrated, usually from 76.6 µM), for the others: at the top dose activation (PINK1 increase), hits mostly activators; 0.2% of 410,000 active; active = well fitted activation curve with a large enough effect; inconclusive = small, poorly fitted or top-dose-only effect; cell line not stated here; note: potency is the fitted concentration of half-maximal effect; % of control where 0% means no effect; nearly all actives have a fitted effect of over 65% in size
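Stable cell line treated 24 h with compounds at 5 concentrations (CCCP controls), then fixed and immunostained for PINK1 plus nuclear and cell stains; PINK1 immunofluorescence quantified by laser-scanning microplate cytometry.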
MCF10A rereplic – DNA re-replication induction in MCF 10a cells; 2.9% of 350,000 active; Potency, µM (doses to about 46.1 µM), inactives show at the top dose activity, positive = re-replication, most hits filed as activators; MCF 10A DNA re-replication, Hoechst nuclear intensity, 48 h; note: potency is the fitted concentration of half-maximal effect; % of control where 0% means no effect; nearly all actives have a fitted effect of over 50% in size
IL-1B inflam inh – inhibitors of inflammasome signaling (IL-1 beta secretion) | 4.7% of 360,000 active | activity change, % at 57.5 µM | THP-1 LPS/ATP IL-1B secretion, AlphaLISA, 16 h; stronger effect = lower value; in the data active = activity change below about -50%; inconclusive = mostly about -30% to -49%; note: % is set by controls: 0 for no effect and ±100 for the full control effect
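Secreted IL-1B measured by AlphaLISA bead assay after 16 h compound exposure of THP-1 cells; compounds (final up to 57.5 uM) added 1 h before LPS (250 ng/mL) and ATP (1.25 mM) stimulation; lower signal means less secretion.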
SW480 rereplic – inducers of DNA re-replication in SW480 colon cancer cells; 1.8% of 340,000 active; Potency, µM (series often up to 46.1 µM), without a hit: top-dose re-replication activation, actives largely listed as activators; SW480 DNA re-replication, Hoechst DNA content imaging, 48 h; AID 624297; note: potency is the fitted concentration of half-maximal effect; % of control where 0% means no effect; nearly all actives have a fitted effect of over 55% in size
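SW480 cells exposed to compounds for 48 hr at 37 C, 5% CO2, then Hoechst-stained 40 min. Nuclear DNA content imaged by fluorescence scanning (405 nm excitation, 500-530 nm emission); re-replication scored as increased high-intensity nuclei.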
ATXN2 expr inh – inhibitors of ATXN2 expression. HEK-293 ATXN2-luciferase reporter, luminescence, 24 h. 0.72% of 360,000 active. Potency, µM (titrated, usually from 57 µM), inactives show at the top dose activity change, negative = inhibition, most hits filed as inhibitors. AID 1745845; note: potency is the fitted concentration of half-maximal effect; % is set by controls: 0 for no effect and ±100 for the full control effect; nearly all actives have a fitted effect of over 55% in size
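ATXN2-luciferase reporter cells (luciferase flanked by upstream and downstream ATXN2 gene portions) were treated 24 h at 37 °C with compounds at up to 57 uM. SteadyGlo luminescence gave expression; GF-AFC fluorescence gave viability.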
S2 tox – cell viability loss in ATXN counter-screen; Potency, µM (series often up to 56.7 µM), most hits filed as cytotoxic; S2 cells (HEK-293 line with an ATXN2-luciferase reporter) viability, CellTiter-Fluor protease fluorescence, 24 h; 0.49% of 400,000 active; note: potency is the fitted concentration of half-maximal effect; nearly all actives have a fitted effect of over 40% in size
* marks the source's active call; other numbers are inactive results; [ ] = remark or other dose. Hits are enriched below; roughly 7.1% of the tested compounds scored in any of these assays. Unless noted, calls come from the whole dose curve; as a rule, active = well fitted curve in the direction sought with a large enough effect; inconclusive = small, poorly fitted or top-dose-only effect, or another doubt; inactive = no such curve, though single readings can be large; an effect the other way counts as inactive or inconclusive.

How did O=c1[nH]c(/C=C/c2ccc(OC(F)F)cc2)nc2c1cnn2-c1ccccc1 do in these assays?
PINK1 expr mod: 6%; MCF10A rereplic: 15µM*; IL-1B inflam inh: -56*; SW480 rereplic: 9.2µM*; ATXN2 expr inh: -25%[11.3 µM]; S2 tox: inactive

How did O=C(Nc1cccc(-c2nc3ccccc3[nH]2)c1)c1c(F)cccc1F do in these assays?
PINK1 expr mod: 4%

What do the screens show for `CCc1cc2c(Sc3nc4ccccc4s3)ncnc2s1`?
PINK1 expr mod: 0%; MCF10A rereplic: inconclusive; IL-1B inflam inh: inconclusive; SW480 rereplic: inconclusive; ATXN2 expr inh: inconclusive; S2 tox: inconclusive

What do the screens show for `Cc1cnc(C)c(-c2cc(F)cc3c2OC(CNC(=O)Cc2ccccc2C)C3)n1` (configuration not stated)?
PINK1 expr mod: 0%; S2 tox: inactive

How did O=C(CCl)NCc1cc(-c2ccc(Cl)cc2)no1 do in these assays?
PINK1 expr mod: -1%; MCF10A rereplic: inconclusive; IL-1B inflam inh: -75*; SW480 rereplic: inconclusive; ATXN2 expr inh: inconclusive; S2 tox: inconclusive

Results for O=C(O)c1nc(-c2ccccc2)c(C(=O)NC2CC2)[nH]1 ?
PINK1 expr mod: 1%; IL-1B inflam inh: -14; ATXN2 expr inh: 0%; S2 tox: inactive

How did Cc1ccc(-n2nc3c(n2)/C(=N/O)CC/C3=N\O)cc1 do in these assays?
PINK1 expr mod: 2%; MCF10A rereplic: 0%; IL-1B inflam inh: -23; SW480 rereplic: -8%; ATXN2 expr inh: 27%; S2 tox: inactive

What do the screens show for `Oc1ccc(-c2nc3ccc4ccccc4c3c3c2CCC3)cc1O`?
PINK1 expr mod: 6%; MCF10A rereplic: inconclusive; IL-1B inflam inh: -54*; SW480 rereplic: inconclusive; ATXN2 expr inh: -35%; S2 tox: inactive

What do the screens show for `COc1ccc(-c2csc(N3CCN(S(=O)(=O)c4ccc5c(c4)NC(=O)CO5)CC3)n2)cc1`?
PINK1 expr mod: 1%; MCF10A rereplic: 33%; IL-1B inflam inh: -14; SW480 rereplic: 9.2µM*; ATXN2 expr inh: -12%; S2 tox: inactive

What do the screens show for `CN(C)CC(O)COC(c1ccccc1)c1ccccc1` (configuration not stated)?
PINK1 expr mod: -2%; MCF10A rereplic: 2%; IL-1B inflam inh: -19; SW480 rereplic: -13%; ATXN2 expr inh: -19%; S2 tox: inactive

How did CCNc1nc(Oc2ccc(F)cc2)cc(C(F)(F)F)n1 do in these assays?
PINK1 expr mod: 11%; MCF10A rereplic: 3%; IL-1B inflam inh: 0; SW480 rereplic: -3%; ATXN2 expr inh: -5%; S2 tox: inactive

Results for CCOC(=O)Nc1ccc2c(c1)N(C(=O)CN(C)C)c1ccccc1CC2 ?
PINK1 expr mod: 0%; MCF10A rereplic: -13%; IL-1B inflam inh: -4; SW480 rereplic: -7%; ATXN2 expr inh: -11%; S2 tox: inactive

How did CC(OC(=O)C1=Cc2ccccc2OC1)C(=O)NCC1CCCO1 (configuration not stated) do in these assays?
PINK1 expr mod: 2%; MCF10A rereplic: 21µM*; IL-1B inflam inh: 2; SW480 rereplic: 0%; ATXN2 expr inh: 14%; S2 tox: inactive

Results for COc1cccc(/C=N/NC(=O)c2nnn(-c3nonc3N)c2C(C)C)c1OCc1ccc(F)cc1 ?
PINK1 expr mod: 9%; MCF10A rereplic: 21µM*; IL-1B inflam inh: -70*; SW480 rereplic: inconclusive; ATXN2 expr inh: inconclusive; S2 tox: inactive

How did COc1ccc(C(=O)NCc2nc(-c3cccc(C)c3)no2)cc1OC do in these assays?
PINK1 expr mod: 1%

How did CCOc1ccccc1NC(=O)c1ccc2c(c1)C(=O)N(CC1CCCO1)C2=O (configuration not stated) do in these assays?
PINK1 expr mod: 0%; MCF10A rereplic: 7%; IL-1B inflam inh: 13; SW480 rereplic: -7%; ATXN2 expr inh: -5%; S2 tox: inactive
